High-throughput results as filed in PubChem.
Tau fibril ThT = qHTS for Inhibitors of Tau Fibril Formation, Thioflavin T Binding | Microtubule-associated protein tau (Homo sapiens), P10636 | AID 1460, 2008 | Potency, µM (doses to about 57.4 µM), actives largely listed as inhibitors | recombinant tau K18 P301L, heparin-induced fibrillization, ThT fluorescence | 270,000 compounds, 2.1% hits; also: nearly all actives have a fitted effect of over 55% in size
Target sequence (P10636 561-689 P618L limits assumed): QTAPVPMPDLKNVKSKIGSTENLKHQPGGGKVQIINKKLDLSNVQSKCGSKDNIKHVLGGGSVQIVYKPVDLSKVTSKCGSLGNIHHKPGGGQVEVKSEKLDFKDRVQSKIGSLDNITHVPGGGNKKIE
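Fibril formation assay: tau K18 P301L at 15 uM with trace Alexa 594 label, heparin inducer 20 uM, pH 7 sodium acetate buffer, 37 C for 6 hr; endpoint ThT signal.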
JMJD2E inh = qHTS Assay for Inhibitors of Human Jumonji Domain Containing 2E (JMJD2E). Potency, µM (highest dose often 57.1 µM), usual class: inhibitors. JMJD2E catalytic domain, FDH-coupled NADH fluorescence (FDH is formaldehyde dehydrogenase). Lysine-specific demethylase 4E (Homo sapiens), B2RXH2. 230,000 compounds, 1.6% hits. AID 2147, 2009; active = well fitted inhibition curve with a large enough effect, not every such curve was filed as active; inconclusive = small, poorly fitted or top-dose-only effect, or another doubt; inactive = no such curve, though single readings can be large or run the other way; also: nearly all actives have a fitted effect of over 50% in size
Target sequence (B2RXH2 1-337 limits assumed): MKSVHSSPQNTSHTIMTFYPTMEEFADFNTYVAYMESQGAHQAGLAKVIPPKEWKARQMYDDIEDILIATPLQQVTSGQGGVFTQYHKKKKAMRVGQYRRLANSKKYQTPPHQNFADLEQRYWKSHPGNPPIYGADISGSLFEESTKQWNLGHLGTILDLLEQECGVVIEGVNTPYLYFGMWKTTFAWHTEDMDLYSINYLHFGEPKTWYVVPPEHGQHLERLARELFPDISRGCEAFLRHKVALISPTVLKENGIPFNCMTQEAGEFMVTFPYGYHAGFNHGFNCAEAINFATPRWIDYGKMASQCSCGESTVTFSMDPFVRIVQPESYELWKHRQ
Tau FP inhib = qHTS for Inhibitors of Tau Fibril Formation, Fluorescence Polarization. K18 P301L tau heparin fibrillization, Alexa594 FP, 6 h. Microtubule-associated protein tau (Homo sapiens), P10636. Potency, µM (doses to about 57.7 µM), usual class: inhibitors. 280,000 compounds, 0.39% hits; also: nearly all actives have a fitted effect of over 55% in size
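Steps: dispense K18 P301L tau (15 uM plus 0.24 uM Alexa 594 tracer, final) in pH 7 sodium acetate; add compound; add heparin (20 uM final); incubate 6 hr, 37 C; add ThT (30 uM final); after 1 hr ambient, read FP.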
Tau fluor counter = Counterscreen qHTS for Inhibitors of Tau Fibril Formation, Fluorescence Polarization | tau K18 P301L Alexa594 fluorescence, heparin fibrillization | Potency, µM (top dose mostly 57.7 µM) | 280,000 compounds, 0.93% hits | AID 1463, 2008; also: nearly all actives have a fitted effect of over 55% in size
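Human tau K18 P301L (15 uM unlabeled, 0.24 uM Alexa 594-labeled) in 100 mM sodium acetate pH 7 with 20 uM heparin, 6 hr at 37 C. ThT 30 uM added, 1 hr ambient; Alexa 594 FP and total fluorescence read at 555/632 nm.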
NPSR antagonist = qHTS Assay for Antagonists of the Neuropeptide S Receptor: cAMP Signal Transduction | Q6W5P4 | CHO-NPSR cells, cAMP TR-FRET, antagonist mode | Potency, µM (titrated, usually from 38.3 µM), most hits filed as inhibitors | 220,000 compounds, 1% hits; also: nearly all actives have a fitted effect of over 50% in size
PNC inhibitor = High Content Assay for Compounds that inhibit the Assembly of the Perinucleolar Compartment | PC3M PTB-GFP, PNC prevalence imaging, 16 h; stronger effect = lower value | activity change (PNC), negative = inhibition, % at 10 µM | 140,000 compounds, 3.1% hits;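 active = readout at or below -70, meaning at least 70% loss of cells showing the perinucleolar compartment, a nuclear body marking cancer cells; inconclusive = readout between -30 and a set limit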
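PC3M cells stably expressing PTB-GFP, 750–1000 cells/well, treated 16 h at 37 °C with compound (23 nl of library stock), in duplicate. After paraformaldehyde fixation and Hoechst stain, imaged at 20x; PNC prevalence scored by image analysis.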
Hits are given with their value; n = inactive; u = inconclusive; x = no result shown; ! = not active in a repeat; [ ] = remark or other dose. A selection: hits, their analogues and other compounds. The true share with any hit is near 5.1%. Unless noted, calls follow the shape of the dose curve; as a rule, active = well fitted curve in the direction sought with a large enough effect; inconclusive = small, poorly fitted or top-dose-only effect, or another doubt; inactive = no such curve, though single readings can be large; an effect the other way counts as inactive or inconclusive.

SMILES	Tau fibril ThT	JMJD2E inh	Tau FP inhib	Tau fluor counter	NPSR antagonist	PNC inhibitor
Cc1ccc(N2CCN(C(=S)c3ccc(-c4ccccc4[N+](=O)[O-])o3)CC2)cc1	u	n	n	u	n	x
CC1(OC(=O)CCc2ccccc2)C(=O)C=C2C=C(c3ccc(C#N)cc3)OC=C2C1=O (stereo not given)	u	n	n	n	x	x
CCOC(=O)c1c(C)[nH]c(N=Nc2ccc(OC)cc2)c1C	x	n	u	3.2µM[quencher]	n	x
Nc1nc(SCC(=O)Nc2ccccc2Sc2ccccc2)n[nH]1	n	n	n	n	n	-111.3
COc1cc(Cn2c(=O)sc3ccccc32)ccc1OCCC(C)C	n	x	n	n	x	x
O=C(NC1CCCCC1)N1CCN(c2ncccn2)CC1	n	n	n	n	n	-83
COc1cc2c(cc1OC)-c1c(OC)c(OC)cc3ccnc(c13)C2=O	7.08µM	u	n	u	n	n
CCOC(=O)c1c(Oc2ccc(C(=O)OC)cc2)nnc(-c2ccccc2)c1-c1ccccc1	n	x	n	n	x	x
O=[N+]([O-])c1ccccc1-c1ccc(C(=S)N2CCN(c3ccccc3)CC2)o1	11µM	n	n	u	n	x
CC(C)(C)OC(=O)CNC(=O)c1[nH]cnc1C(=O)Nc1ccc(CNC(=O)OC(C)(C)C)cc1	n	n	u	u	n	x
CC1(C)CC(NC(=O)c2ccccc2C(=O)NC2CC(C)(C)NC(C)(C)C2)CC(C)(C)N1	n	n	n	n	n	x
CC(C)C(NC(=O)CSc1ccc(Cl)cc1)C(C)C	n	n	n	n	n	-83
CCCc1cc(=O)n2[nH]c(-c3ccc(Br)cc3)cc2n1	n	u	n	n	n	-100
CC1CCCCN1C(=O)c1ccc2c(c1)N(Cc1ccc(F)cc1)C(=O)c1ccccc1S2(=O)=O (stereo not given)	n	x	n	n	x	x
CN1CCN(Cc2cc(COCc3ccccc3)c3cccnc3c2O)CC1	u	8.91µM	n	n	u	u
COc1cc(C2c3c(-c4cc(C)cc(C)c4O)n[nH]c3C(=O)N2CCCO)cc(OC)c1OC (stereo not given)	n	n	n	n	u	-100
COC(=O)c1c(C)c2c(c(C)c1O)OC(=O)c1c(C)c(Cl)c(O)c(Cl)c1O2	n	n	n	n	x	x
CC(=O)Nc1cccc2c1C(=O)N(c1cccc(OC(C)=O)c1)C2=O	n	n	n	n	n	x
Cn1c(-[n+]2c(-c3ccccc3)cc(-c3ccccc3)cc2-c2ccccc2)nc2c([N+](=O)[O-])cccc21	u	n	n	n	7.9µM	n
O=C1C(c2ccc(F)cc2)N(C2CCCCC2)C(=O)CN1C1CCCC1 (stereo not given)	n	n	n	n	n	n
Cc1cccc(Cn2ccn(Cc3ccc(Cl)cc3)c(=O)c2=O)c1	u	x	n	n	x	x
O=C(Cn1ncc2c(=O)oc3ccccc3c21)NCc1ccc(Cl)cc1	n	x	n	n	x	x
Cc1cc(=O)n2nc(N3CCCC(C(=O)N4CCN(c5ccccc5)CC4)C3)sc2n1 (stereo not given)	n	n	n	n	n	-116.6
COc1ccc(S(=O)(=O)N(CC(=O)NCCSc2ccccc2)c2ccc(Cl)cc2)cc1	n	x	n	n	x	x
Cc1oc2ccc(O)c(CN(C)Cc3ccccc3)c2c1C(=O)Nc1cccc(C(F)(F)F)c1	n	x	n	u	x	x
SMILES	Tau fibril ThT	JMJD2E inh	Tau FP inhib	Tau fluor counter	NPSR antagonist	PNC inhibitor
O=C(Nc1nccs1)c1ccc(Br)o1	n	n	n	n	n	-100
N#Cc1c(Nc2cccc(F)c2)sc(C(=O)c2ccc(Cl)cc2)c1N	28µM	x	u	u	x	x
Cc1ccc(-c2nc(=S)c3c(n2Cc2ccco2)CCCC3)cc1	n	n	n	n	n	-129.2
CCCNC1=C(N(C(C)=O)c2cccc(F)c2)C(=O)c2ccccc2C1=O	n	u	n	n	n	-90.0
CC(=O)N1c2c(cc(Br)cc2S(=O)(=O)N2CCN(C(=O)c3ccco3)CC2)CC1C (stereo not given)	n	n	n	n	n	-100.0
Cc1ccc(/C=[N+](\[O-])c2ccc(N(C)C)cc2)c2nsnc12	6.31µM	14.1µM	31.6µM	u	u	x
CC1=C(C(=O)OC2CCCCCC2)C(c2ccc(Cl)cc2Cl)CC(=O)N1 (stereo not given)	n	x	n	n	x	x
COc1ccc(CCn2cc3c(c2-c2ccccc2Br)c(=O)n(C)c(=O)n3C)cc1OC	n	x	n	n	x	x
COc1ccc(C)cc1N(C)C(=O)c1c2c(nc3ccccc13)C(=O)N(C1CCCCC1)C2	n	x	n	n	x	x
CCC(C)NC(=O)CCC(=O)N1Cc2ccccc2Oc2ncccc21 (stereo not given)	n	x	n	n	x	x
O=c1oc2ccccc2c2oc3cc(O)c(O)cc3c12	u	28.2µM	u	u	n	x
CN(C1CCS(=O)(=O)C1)S(=O)C12CC3CC(CC(C3)C1)C2 (stereo not given)	n	n	n	n	n	-100.0
COc1cccc(N2CC(NC(=O)c3cc(Cl)ccc3OC)CC2=O)c1 (stereo not given)	n	x	n	n	x	x
CCn1c(CNC(=O)C23CC4CC(CC(C4)C2)C3)nnc1SCC(=O)Nc1ccc(C)cc1	n	x	n	n	x	x
COc1cc(C)c2c(c1C=O)Oc1c(c(C)c(O)c3c1C(O)OC3=O)OC2=O (stereo not given)	14µM	u	25µM	u	n	x
COc1cccc(Cc2nc3ccccc3nc2SCC(=O)Nc2cccc(C)c2)c1	n	x	n	n	x	x
COc1ccc(OC)c(C(C)NC(=O)Cn2c(=O)cc(C)c3c(C)nn(-c4ccc(C)cc4)c32)c1 (stereo not given)	n	x	n	n	x	x
COC(=O)c1ccc2c(c1O)C(=O)c1ccccc1C2=O	5.62µM	n	n	u	n	n
CCN1CCN(c2cc(C)c3cc(NC(=O)c4cccs4)ccc3n2)CC1	u	n	n	u	n	x
Cc1ccc(SCC(=O)Nc2ccc(-c3nnc(-c4ccco4)o3)cc2)cc1	u	u	u	n	n	n
CC(=O)c1c(C)[nH]c(C(=O)COc2cc(C)ccc2C(C)C)c1C	n	n	n	n	n	-86.4
CCN1CCN(c2cc(C)c3cc(NC(=O)/C=C/c4ccc(OCCC(C)C)cc4)ccc3n2)CC1	7.1µM	x	n	u	x	x
COC(=O)CCSc1cc(NCCOC(C)=O)c([N+](=O)[O-])c2nonc12	11µM	n	n	u	n	n
CC(=O)NCCNC(=O)CCCc1nnc2n(CC(C)C)c(=O)c3sccc3n12	n	x	n	n	x	x
COc1ccc(/C=N/NC(=O)c2nn(-c3ccc(C)c(C)c3)c(=O)c3ccccc23)cc1	n	u	n	n	n	u
Cc1[nH][nH]c(=O)c1C(c1c(C)[nH][nH]c1=O)c1cn(Cc2ccccc2Cl)c2ccccc12	11.2µM	u	u	n	n	n
